Screening data from PubChem.
The list is not random: actives were taken first. Their share in the collection is about 3.4%.
TEAD-YAP inh: TEAD-YAP interaction inhibition, primary screen, TEAD-YAP interaction inhibitor project, luminescence, HEK-TIYL cells; TEAD-Gal4/YAP UAS-luciferase luminescence; inhibition, % at 9.12 µM; actives 1.4% (n = 640,000); AID 1259422, 2018; in the data active = inhibition above about 32%;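 also: 0% = median of test compound wells and 100% = reference inhibitor wells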
GPR151 ag: activators of human GPR151, primary screen, cell-based, PathHunter beta-arrestin, luminescence | PathHunter beta-arrestin GPR151 cells | actives 1% (n = 650,000) | AID 1508602, 2020 | activation, % at 11.2 µM | G-protein coupled receptor 151 (Homo sapiens), Q8TDV0; in the data active = activation above about 4.9%;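 also: 0% = median of compound wells and 100% = cells with positive control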
Target sequence (Q8TDV0 whole entry, looked up): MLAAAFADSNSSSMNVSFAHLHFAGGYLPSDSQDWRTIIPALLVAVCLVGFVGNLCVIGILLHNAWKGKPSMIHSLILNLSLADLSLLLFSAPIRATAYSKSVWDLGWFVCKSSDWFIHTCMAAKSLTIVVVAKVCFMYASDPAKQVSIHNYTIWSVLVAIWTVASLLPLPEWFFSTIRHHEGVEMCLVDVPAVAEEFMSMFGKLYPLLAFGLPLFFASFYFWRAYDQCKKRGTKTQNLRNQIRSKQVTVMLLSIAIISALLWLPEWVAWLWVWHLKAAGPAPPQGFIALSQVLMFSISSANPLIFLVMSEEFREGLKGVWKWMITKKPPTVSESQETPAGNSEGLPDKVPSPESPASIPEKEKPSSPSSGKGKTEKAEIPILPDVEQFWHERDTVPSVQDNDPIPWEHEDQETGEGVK
FBW7 activator: FBW7 E3 ligase activators, primary screen, biochemical, AlphaScreen, human. normalized activity (activation), % at 26.1 µM. F-box/WD repeat-containing protein 7 (Homo sapiens), Q969H0. actives 0.13% (n = 650,000). AlphaScreen FBW7–phospho-cyclin E peptide binding, activator screen; in the data active = normalized activity above about 1.9%;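 also: purified mutant Fbw7 with reduced substrate affinity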
MITF primary: MITF inhibitors, primary screen, biochemical, AlphaScreen, human. actives 0.91% (n = 650,000). inhibition, % at 2.6 µM. AID 1259374, 2018. Microphthalmia-associated transcription factor (Homo sapiens), O75030. AlphaScreen MITF homodimerization, bead proximity signal; in the data active = inhibition above about 50%;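 also: 0% = vehicle wells with protein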
MITF inh conf: MITF inhibitors, retest of hits, confirmation, biochemical, AlphaScreen, triplicate; shares compounds with MITF primary; AlphaScreen MITF homodimerization, biotin/His-MITF beads; inhibition, % at 2.6 µM; actives 16% (n = 4,700);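 active = inhibition above a cutoff derived from the DMSO control wells, cut at about 28% in these data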;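 also: 0% = MITF dimer wells with DMSO only; inhibitors lower the bead chemiluminescence by keeping MITF from dimerizing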
AS interf ctr: AlphaScreen optical interference compounds, counter-screen for MITF inhibitor project, biochemical, triplicate; shares compounds with MITF primary; actives 7.6% (n = 4,700); inhibition, % at 2.6 µM; LysRS AlphaScreen counterscreen, signal interference;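 active = inhibition above a cutoff derived from the DMSO control wells, cut at about 30% in these data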
* hit, by the source's call; / = no result shown.

SMILES	TEAD-YAP inh	GPR151 ag	FBW7 activator	MITF primary	MITF inh conf	AS interf ctr
Cc1c(C(=O)NC2CCCC(C)C2C)sc2ncnc(N3CCN(c4ccccc4F)CC3)c12 (centres undefined)	2	1	0	0	/	/
COc1cccc(C=O)c1OCc1ccc(Br)cc1	-8	-2	0	-9	/	/
Cc1ccc(N(CCCCN2C(=O)c3ccccc3C2=O)C(=O)c2ccc([N+](=O)[O-])cc2)cc1	-2	-1	0	64*	5	15
COc1ccc([N+](=O)[O-])cc1C1=N/C(=C/c2ccc(Cl)cc2Cl)C(=O)O1	3	-2	0	-6	/	/
COc1ccc(CN2CCN(CC3CC=CCC3)CC2)c(OC)c1OC (centres undefined)	12	1	0	66*	-19	-2
CCC(=O)Nc1ccc(C(=O)Nc2ccccc2C#N)cc1	-9	-1	0	51*	-10	-6
